The record followed here is ChEMBL document CHEMBL1961873, “Compounds: GSK PKIS; Assays: Nanosyn kinase panel” (2012).

Assay [1] has as its system Epidermal growth factor receptor (Homo sapiens), P00533 [T790M]. Conditions: at 1 µM.
The test system of assay [2] is Epidermal growth factor receptor (Homo sapiens), P00533 [L858R,T790M]. Conditions: at 0.1 µM.
Assay [3] has the same test system. Conditions: at 1 µM.
The target in assay [4] is Ephrin type-A receptor 2 (Homo sapiens) (UniProt P29317). Conditions: at 0.1 µM.
Assay [5] has the same target. Conditions: at 1 µM.
Assay [6] concerns the target T1, Ephrin type-A receptor 3 (Homo sapiens) (UniProt P29320).
T1 sequence (whole entry): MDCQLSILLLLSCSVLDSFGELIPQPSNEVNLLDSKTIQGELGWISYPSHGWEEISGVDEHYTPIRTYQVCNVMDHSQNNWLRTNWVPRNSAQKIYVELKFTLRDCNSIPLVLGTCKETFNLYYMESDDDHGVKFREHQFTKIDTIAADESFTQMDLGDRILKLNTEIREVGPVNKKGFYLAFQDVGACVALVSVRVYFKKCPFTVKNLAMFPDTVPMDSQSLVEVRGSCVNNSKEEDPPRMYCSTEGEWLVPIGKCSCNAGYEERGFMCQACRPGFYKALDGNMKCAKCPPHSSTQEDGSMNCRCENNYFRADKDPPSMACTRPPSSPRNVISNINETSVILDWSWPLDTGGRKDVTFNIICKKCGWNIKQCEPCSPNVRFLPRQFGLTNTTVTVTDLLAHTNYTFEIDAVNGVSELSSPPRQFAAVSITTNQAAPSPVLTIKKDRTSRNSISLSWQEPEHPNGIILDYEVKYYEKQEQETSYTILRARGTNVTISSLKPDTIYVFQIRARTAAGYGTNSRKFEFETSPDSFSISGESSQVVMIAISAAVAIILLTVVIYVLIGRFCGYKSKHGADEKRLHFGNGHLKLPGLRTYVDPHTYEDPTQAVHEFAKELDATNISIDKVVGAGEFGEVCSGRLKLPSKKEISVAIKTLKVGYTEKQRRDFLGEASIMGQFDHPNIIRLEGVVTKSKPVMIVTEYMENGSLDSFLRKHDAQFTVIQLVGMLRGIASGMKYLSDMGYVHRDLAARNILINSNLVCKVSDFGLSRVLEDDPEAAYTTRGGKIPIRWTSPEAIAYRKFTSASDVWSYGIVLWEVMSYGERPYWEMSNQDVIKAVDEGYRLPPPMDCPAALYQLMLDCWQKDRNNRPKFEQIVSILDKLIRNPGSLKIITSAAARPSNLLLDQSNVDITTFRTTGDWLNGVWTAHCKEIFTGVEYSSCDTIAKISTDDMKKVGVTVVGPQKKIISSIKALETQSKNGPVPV
Conditions: at 0.1 µM.

The target of assay [7] is T1, Ephrin type-A receptor 3 (Homo sapiens). Conditions: at 1 µM.
For assay [8], the target named is Ephrin type-A receptor 4 (Homo sapiens) (UniProt P54764). Conditions: at 0.1 µM.
Assay [9] has the same target. Conditions: at 1 µM.
Assay [10] deals with T2, Ephrin type-B receptor 2 (Homo sapiens) (UniProt P29323).
T2 sequence (whole entry): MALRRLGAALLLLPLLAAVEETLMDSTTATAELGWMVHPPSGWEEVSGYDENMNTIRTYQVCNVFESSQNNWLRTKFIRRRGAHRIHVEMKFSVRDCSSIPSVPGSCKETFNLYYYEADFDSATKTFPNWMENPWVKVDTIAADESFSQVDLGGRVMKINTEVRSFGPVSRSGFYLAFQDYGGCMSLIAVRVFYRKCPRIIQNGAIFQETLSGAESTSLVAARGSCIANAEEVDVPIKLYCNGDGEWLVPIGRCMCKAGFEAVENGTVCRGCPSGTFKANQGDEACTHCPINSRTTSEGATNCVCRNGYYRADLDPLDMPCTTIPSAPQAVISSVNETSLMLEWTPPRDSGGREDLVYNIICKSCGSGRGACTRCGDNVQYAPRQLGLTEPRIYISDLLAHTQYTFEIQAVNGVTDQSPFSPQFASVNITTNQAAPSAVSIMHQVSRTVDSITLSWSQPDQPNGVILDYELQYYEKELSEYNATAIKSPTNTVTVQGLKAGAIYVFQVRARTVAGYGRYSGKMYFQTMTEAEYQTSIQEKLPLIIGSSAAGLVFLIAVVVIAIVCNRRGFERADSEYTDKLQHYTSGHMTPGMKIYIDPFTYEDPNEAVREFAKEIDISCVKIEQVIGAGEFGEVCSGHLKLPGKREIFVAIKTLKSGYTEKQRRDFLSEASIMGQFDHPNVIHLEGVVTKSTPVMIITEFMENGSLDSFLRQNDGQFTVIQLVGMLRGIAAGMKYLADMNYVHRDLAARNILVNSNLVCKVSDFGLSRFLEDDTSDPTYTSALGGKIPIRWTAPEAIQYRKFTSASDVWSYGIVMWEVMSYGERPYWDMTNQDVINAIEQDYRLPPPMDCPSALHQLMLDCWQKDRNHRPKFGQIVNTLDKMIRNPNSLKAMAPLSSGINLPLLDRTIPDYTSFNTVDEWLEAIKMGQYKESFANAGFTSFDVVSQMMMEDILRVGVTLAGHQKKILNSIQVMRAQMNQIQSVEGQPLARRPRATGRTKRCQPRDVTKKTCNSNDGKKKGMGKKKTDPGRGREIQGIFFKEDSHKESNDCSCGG
Conditions: at 0.1 µM.

In assay [11] the target is T2, Ephrin type-B receptor 2 (Homo sapiens). Conditions: at 1 µM.
Assay [12] concerns the target T3, Ephrin type-B receptor 3 (Homo sapiens) (UniProt P54753).
T3 sequence (whole entry): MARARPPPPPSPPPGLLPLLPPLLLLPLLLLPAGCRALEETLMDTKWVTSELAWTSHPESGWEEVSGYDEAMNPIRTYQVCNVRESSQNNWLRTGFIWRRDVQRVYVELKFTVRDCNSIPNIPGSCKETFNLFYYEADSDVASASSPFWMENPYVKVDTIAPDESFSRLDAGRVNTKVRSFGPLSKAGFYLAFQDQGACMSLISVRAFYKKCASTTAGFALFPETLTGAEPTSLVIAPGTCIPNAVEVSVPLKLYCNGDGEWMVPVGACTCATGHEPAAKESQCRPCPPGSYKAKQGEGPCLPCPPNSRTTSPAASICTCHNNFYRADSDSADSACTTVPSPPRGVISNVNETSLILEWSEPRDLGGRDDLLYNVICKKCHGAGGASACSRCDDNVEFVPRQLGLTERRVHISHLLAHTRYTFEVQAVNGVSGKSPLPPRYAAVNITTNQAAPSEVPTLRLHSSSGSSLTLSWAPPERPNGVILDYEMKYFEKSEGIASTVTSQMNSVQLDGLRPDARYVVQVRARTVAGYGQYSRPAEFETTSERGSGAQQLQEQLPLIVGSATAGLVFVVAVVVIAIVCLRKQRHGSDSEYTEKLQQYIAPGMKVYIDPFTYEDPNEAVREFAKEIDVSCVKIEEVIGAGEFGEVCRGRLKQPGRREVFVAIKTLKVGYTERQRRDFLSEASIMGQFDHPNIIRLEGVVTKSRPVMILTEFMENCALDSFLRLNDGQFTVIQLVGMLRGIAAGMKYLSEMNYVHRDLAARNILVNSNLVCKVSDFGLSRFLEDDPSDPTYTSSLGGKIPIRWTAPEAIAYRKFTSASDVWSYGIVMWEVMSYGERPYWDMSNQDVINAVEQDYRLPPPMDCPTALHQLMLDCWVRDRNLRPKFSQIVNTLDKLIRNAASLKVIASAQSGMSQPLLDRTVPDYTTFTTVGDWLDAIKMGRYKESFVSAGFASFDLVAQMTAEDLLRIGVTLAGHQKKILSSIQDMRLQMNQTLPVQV
Conditions: at 0.1 µM.

The target of assay [13] is T3, Ephrin type-B receptor 3 (Homo sapiens). Conditions: at 1 µM.
The target in assay [14] is T4, Ephrin type-B receptor 4 (Homo sapiens) (UniProt P54760).
T4 sequence (whole entry): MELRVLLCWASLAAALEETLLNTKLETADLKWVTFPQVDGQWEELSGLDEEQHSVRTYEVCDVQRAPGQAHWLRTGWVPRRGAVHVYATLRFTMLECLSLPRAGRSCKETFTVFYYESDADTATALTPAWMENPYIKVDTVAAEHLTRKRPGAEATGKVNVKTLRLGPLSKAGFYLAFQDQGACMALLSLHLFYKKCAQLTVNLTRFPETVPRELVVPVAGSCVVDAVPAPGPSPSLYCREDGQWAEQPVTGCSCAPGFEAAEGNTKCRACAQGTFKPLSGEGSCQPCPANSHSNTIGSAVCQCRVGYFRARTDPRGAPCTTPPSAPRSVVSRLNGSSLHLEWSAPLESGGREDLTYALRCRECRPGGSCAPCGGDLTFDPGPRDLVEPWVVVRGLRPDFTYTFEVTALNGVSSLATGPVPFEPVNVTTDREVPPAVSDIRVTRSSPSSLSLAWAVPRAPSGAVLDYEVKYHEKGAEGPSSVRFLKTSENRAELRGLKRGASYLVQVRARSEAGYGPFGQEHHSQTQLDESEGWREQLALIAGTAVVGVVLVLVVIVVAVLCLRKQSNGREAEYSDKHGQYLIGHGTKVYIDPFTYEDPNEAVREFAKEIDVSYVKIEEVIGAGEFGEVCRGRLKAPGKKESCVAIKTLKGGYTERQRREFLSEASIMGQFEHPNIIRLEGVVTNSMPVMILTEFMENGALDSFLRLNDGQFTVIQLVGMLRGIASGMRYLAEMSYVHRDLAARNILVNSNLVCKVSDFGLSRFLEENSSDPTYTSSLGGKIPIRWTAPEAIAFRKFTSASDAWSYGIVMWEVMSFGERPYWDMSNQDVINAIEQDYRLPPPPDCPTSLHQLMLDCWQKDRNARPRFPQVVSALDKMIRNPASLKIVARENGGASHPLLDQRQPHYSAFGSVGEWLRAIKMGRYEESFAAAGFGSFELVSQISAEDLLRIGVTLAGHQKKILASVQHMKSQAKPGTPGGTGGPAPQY
Conditions: at 0.1 µM.

For assay [15], the target named is T4, Ephrin type-B receptor 4 (Homo sapiens). Conditions: at 1 µM.
Assay [16] addresses Receptor tyrosine-protein kinase erbB-2 (Homo sapiens) (UniProt P04626). Conditions: at 0.1 µM.
The target is the same in assay [17]. Conditions: at 1 µM.
Assay [18] deals with Receptor tyrosine-protein kinase erbB-4 (Homo sapiens) (UniProt Q15303). Conditions: at 0.1 µM.
For assay [19] the target is unchanged. Conditions: at 1 µM.
Assay [20] addresses Tyrosine-protein kinase Fer (Homo sapiens) (UniProt P16591). Conditions: at 0.1 µM.

Chain of Receptor tyrosine-protein kinase erbB-2 (Homo sapiens) (P04626 whole entry): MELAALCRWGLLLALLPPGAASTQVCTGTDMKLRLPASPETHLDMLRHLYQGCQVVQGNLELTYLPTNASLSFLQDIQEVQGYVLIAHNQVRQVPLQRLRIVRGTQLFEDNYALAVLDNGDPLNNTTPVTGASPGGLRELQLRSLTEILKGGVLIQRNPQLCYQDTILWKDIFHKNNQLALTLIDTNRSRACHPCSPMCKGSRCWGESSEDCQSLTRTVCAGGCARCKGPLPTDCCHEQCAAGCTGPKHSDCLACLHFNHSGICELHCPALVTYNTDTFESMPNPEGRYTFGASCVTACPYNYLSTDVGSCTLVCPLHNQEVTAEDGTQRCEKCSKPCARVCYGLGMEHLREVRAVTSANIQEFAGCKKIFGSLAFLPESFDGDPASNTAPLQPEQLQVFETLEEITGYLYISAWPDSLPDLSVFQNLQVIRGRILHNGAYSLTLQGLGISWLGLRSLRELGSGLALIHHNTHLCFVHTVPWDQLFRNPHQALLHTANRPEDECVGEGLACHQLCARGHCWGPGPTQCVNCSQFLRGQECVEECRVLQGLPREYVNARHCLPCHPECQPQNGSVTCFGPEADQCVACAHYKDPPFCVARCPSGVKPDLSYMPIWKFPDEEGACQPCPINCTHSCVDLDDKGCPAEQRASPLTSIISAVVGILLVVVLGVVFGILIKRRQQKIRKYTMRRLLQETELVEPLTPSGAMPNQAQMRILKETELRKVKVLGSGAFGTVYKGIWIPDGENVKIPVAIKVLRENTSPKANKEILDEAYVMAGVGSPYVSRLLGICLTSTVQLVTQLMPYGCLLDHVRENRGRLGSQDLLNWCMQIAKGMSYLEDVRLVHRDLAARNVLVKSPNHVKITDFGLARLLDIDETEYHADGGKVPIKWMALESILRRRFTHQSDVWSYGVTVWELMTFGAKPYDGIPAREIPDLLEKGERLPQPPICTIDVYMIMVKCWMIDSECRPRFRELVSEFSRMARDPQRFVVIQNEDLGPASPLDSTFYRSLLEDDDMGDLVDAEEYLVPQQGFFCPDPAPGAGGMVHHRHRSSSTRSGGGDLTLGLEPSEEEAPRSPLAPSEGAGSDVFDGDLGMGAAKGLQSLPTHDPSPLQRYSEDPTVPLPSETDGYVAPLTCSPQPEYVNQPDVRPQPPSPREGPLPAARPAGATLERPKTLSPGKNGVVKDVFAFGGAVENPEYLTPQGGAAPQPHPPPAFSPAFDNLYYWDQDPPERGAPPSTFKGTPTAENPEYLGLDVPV
Chain of Ephrin type-A receptor 2 (Homo sapiens) (P29317 whole entry): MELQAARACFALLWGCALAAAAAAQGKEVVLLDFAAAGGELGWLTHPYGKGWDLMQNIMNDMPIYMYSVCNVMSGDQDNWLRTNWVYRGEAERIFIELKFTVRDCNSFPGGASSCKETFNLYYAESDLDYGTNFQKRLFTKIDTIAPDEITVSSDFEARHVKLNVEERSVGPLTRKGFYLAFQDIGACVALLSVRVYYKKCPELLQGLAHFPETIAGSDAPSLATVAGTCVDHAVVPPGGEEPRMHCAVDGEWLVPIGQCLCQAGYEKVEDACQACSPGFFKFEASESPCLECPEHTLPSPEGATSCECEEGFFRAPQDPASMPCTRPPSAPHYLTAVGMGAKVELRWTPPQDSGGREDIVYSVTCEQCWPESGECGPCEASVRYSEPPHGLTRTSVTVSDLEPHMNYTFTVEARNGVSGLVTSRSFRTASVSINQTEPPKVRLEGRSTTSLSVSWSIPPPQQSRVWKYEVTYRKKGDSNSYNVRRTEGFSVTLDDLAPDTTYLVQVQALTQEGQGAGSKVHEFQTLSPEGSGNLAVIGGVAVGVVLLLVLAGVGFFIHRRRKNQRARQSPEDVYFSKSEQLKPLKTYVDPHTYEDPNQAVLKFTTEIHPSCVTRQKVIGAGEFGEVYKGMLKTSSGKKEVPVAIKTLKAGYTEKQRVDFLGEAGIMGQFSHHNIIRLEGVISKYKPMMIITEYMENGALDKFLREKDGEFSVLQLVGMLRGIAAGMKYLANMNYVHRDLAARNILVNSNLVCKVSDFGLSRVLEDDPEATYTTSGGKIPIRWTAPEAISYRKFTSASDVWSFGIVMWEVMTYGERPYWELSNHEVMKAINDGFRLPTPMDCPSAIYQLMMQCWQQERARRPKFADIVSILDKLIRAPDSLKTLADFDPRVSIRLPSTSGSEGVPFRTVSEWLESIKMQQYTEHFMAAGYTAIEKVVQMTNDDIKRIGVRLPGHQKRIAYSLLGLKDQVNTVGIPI
Chain of Tyrosine-protein kinase Fer (Homo sapiens) (P16591 whole entry, looked up): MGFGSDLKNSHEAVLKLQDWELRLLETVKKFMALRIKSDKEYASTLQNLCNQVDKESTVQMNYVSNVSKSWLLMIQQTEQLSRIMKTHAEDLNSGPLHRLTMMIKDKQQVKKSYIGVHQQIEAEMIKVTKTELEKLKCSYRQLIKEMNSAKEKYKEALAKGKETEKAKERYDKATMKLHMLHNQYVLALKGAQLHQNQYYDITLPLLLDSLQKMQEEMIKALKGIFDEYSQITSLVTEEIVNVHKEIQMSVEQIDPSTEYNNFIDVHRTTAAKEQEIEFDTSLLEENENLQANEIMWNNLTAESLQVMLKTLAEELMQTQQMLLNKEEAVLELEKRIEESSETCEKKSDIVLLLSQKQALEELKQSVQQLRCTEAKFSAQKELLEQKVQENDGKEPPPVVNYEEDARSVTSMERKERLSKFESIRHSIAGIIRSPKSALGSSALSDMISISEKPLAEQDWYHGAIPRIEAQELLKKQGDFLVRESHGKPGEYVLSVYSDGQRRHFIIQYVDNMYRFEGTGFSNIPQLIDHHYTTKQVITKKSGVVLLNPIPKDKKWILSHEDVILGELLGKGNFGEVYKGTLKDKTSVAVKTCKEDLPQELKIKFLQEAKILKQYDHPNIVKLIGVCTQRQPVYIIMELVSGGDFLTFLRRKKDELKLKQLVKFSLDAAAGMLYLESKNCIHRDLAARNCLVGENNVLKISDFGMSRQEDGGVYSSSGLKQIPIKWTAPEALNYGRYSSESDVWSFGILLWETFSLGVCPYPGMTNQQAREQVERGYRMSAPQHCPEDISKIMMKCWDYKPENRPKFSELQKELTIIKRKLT
Chain of Epidermal growth factor receptor (Homo sapiens), P00533 [L858R,T790M] (P00533 whole entry T790M/L858R, looked up): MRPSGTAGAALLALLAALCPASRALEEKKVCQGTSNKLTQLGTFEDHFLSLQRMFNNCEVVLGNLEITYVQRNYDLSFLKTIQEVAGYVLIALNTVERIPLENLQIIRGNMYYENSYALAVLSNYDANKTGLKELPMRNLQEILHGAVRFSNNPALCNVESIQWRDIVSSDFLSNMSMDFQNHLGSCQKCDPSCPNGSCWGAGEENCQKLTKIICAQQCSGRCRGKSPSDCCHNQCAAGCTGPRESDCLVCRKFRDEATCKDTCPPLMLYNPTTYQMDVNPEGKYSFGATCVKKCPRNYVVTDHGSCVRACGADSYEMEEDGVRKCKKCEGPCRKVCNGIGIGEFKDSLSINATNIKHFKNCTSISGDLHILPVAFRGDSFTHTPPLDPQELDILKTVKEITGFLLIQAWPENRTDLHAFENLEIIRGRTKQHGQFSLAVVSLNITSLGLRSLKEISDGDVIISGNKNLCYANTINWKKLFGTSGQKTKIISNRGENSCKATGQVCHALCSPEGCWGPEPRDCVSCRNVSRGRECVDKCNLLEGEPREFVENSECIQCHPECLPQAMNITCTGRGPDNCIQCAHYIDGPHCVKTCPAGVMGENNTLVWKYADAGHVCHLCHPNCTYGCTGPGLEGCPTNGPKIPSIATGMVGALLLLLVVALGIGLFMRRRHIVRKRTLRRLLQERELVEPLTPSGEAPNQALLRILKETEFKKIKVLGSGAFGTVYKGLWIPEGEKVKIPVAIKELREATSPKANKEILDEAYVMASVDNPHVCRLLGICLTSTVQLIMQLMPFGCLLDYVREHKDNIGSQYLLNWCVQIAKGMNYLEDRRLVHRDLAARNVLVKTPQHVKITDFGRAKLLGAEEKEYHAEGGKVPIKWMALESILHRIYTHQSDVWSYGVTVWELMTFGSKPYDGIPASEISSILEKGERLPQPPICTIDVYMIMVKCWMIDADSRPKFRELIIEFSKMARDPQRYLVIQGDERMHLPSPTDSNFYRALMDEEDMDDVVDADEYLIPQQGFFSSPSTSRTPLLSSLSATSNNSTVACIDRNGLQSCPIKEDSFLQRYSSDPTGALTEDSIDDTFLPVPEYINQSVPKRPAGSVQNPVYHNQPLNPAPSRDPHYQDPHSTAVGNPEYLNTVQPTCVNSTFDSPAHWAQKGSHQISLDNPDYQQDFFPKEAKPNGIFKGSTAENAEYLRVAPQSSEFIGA

By inhibition is commonly meant the relative decrease from the control value, in per cent. For the molecule `Fc1ccc(-c2ncn(C3CCNCC3)c2-c2ccnc(Oc3ccccc3)n2)cc1`, the inhibition is 2.3% in [1]; -1.55% in [2]; 0.47% in assay [3]; -5.61% in assay [4]; -5.64% in assay [5]; -1.44% in assay [6]. The inhibition in assay [7] was -1.53%; in assay [8], 4.92%; in [9], 5.9%; in assay [10], 5.55%; in [11], 5.52%; in assay [12], -0.53%. The inhibition in assay [13] is -0.5%; in assay [14], -4.2%; in [15], 1.66%; in assay [16], 9.4%; in [17] it was 10.7%; in assay [18] it was 10.8%. Also, the inhibition came to 15.3% in assay [19] and 1.63% in assay [20].

In the case of `COc1cc(C=NNc2ncnc3c2cnn3Cc2ccccc2)ccc1O`, the inhibition in assay [1] was -3.25%; in assay [2] it was -1.62%; in [3], -0.48%; in [4], 15.6%; in [5], 32.4%; in [6], -4.93%. Further, the inhibition in assay [7] is 3.27%; in assay [8], 6.93%; in [9], 21.7%; in assay [10], -3.14%; in assay [11], 9.74%; in assay [12], -7.53%. The inhibition in [13] was -0.1%; in assay [14], 4.81%; in [15], 7.15%; in [16], -6.92%; in assay [17], -3.2%; in assay [20], 3.46%.

Consider `COc1cc2c(cc1Nc1nc(Nc3ccsc3C(N)=O)c3cc[nH]c3n1)N(C(=O)CN(C)C)CCC2`, for which the inhibition in [1] is 55%; in [2], 29.8%; in [3], 77.5%; in [4], 1.21%; in assay [5] it was -1.44%; in assay [6] it was 1.88%. Further, the inhibition was -0.28% in assay [7]; 0.13% in [8]; 4.13% in assay [9]; -6.85% in assay [10]; 5.1% in [11]; 0.25% in [12]. Moreover, the inhibition in assay [13] is 1.02%; in assay [14], -2.11%; in [15], 1.55%; in [16] it was -0.5%; in assay [17] it was 1.76%; in [18], 8.03%. Besides, the figures for the inhibition in assay [19] and in assay [20] were 35.3% and 79.7%, respectively.

Consider `CCn1c(-c2nonc2N)nc2c(C#CC(C)(C)O)ncc(OC[C@@H]3CCCN3)c21`, for which the inhibition is -0.11% in assay [1]; 4.31% in [2]; -0.19% in [3]; 1.83% in assay [4]; 0.02% in [5]; 0.32% in assay [6]. Also, the inhibition in assay [7] is -1.12%; in assay [8], -0.1%; in assay [9], 2.58%; in [10] it was -7.23%; in assay [11], -3.01%; in [12], -0.27%. In addition, the inhibition in assay [13] was 0.62%; in assay [14] it was -1.76%; in [15], 1.1%; in assay [16], 0.95%; in assay [17], 3.51%; in assay [18], 1.3%. In addition, the inhibition in assay [19] is 7.9%; in assay [20], -1.38%.
